Source: PubChem BioAssay (Tox21)
Results filed as inconclusive are left out. Unmarked numbers belong to inactive results. Calls come from the whole dose curve; as a rule, active = well fitted inhibition curve with a large enough effect in the repeat runs; inconclusive = weak or mixed curves, or effect the other way; inactive = no such curve, though single readings can be large or run the other way.

Molecular target: Androgen receptor (Homo sapiens) (UniProt P10275)
Experiment: qHTS assay to identify small molecule antagonists of the androgen receptor (AR) signaling pathway using the MDA cell line (AID 743042; note: nearly all actives have a fitted effect of over 55% in size)
Conditions: MDA-kb2 AR-luc, MMTV luciferase, R1881 antagonist, 16 h; series mostly up to 70.3 µM; activity change, negative = inhibition: at the top concentration
Source text: U.S. Tox21 Program National Center for Advancing Translational Sciences [NCATS] NIH Chemical Genomics Center [NCGC] U.S. Environmental Protection Agency [EPA] National Institutes of Environmental Health Sciences [NIEHS] National Toxicology Program [NTP] U.S. Food and Drug Administration [FDA] Tox21 Assay Overview: Androgen receptor (AR), a nuclear hormone receptor, plays a critical role in AR-dependent prostate cancer and other androgen related diseases. Endocrine disrupting chemicals (EDCs) and their interactions with steroid hormone receptors like AR may cause disruption of normal endocrine function as well as interfere with metabolic homeostasis, reproduction, developmental and behavioral functions. To identify the compounds that inhibit AR signaling, MDA-kb2 AR-luc cell line (from ATCC, deposited by Wilson et al.) was used to screen the Tox21 10K compound library. MDA-kb2 AR-luc cell line is human breast carcinoma cell line that was stably transfected with a luciferase reporter gene under control of the MMTV promoter containing response elements for both androgen receptor (AR) and glucocorticoid receptor (GR).
Tox21 Assay Protocol Summary: MDA-kb2 cells were dispensed at 3,000 cells/4 uL/well of culture medium into white wall/solid-bottom 1536-well plates using a Multidrop Combi (ThermoFisher Scientific, Waltham, MA) dispenser. After the assay plates were incubated at a 37C and 0% CO2 for 5 hr, 23 nL of compounds dissolved in DMSO, positive controls or DMSO only was transferred to the assay plate by a Pintool station (Kalypsys, San Diego, CA), followed by addition of 1 uL of agonist (R1881) in culture medium using a Bioraptr Flying Reagent Dispenser (FRD) workstation (Beckman Coulter, Indianapolis, IN, USA). The plates were incubated at a 37C and 0% CO2 for 16 h. After 15.5 h incubation, 1uL of CellTiter-Fluor reagent (Promega, Madison, WI) was added using a Bioraptr FRD to each plate for measuring cytotoxicity. The fluorescence intensity was quantified on a ViewLux plate reader (PerkinElmer, Shelton, CT) following 30 min incubation at 37C and 0% CO2. For measuring luciferase reporter gene activity, 4 uL of ONE-Glo reagent (Promega) was added to each plate using a Bioraptr FRD and luminescence was quantified on a ViewLux (PerkinElmer) plate reader after 30 min incubation at room temperature.
% is set by controls: 0 for no effect and ±100 for the full control effect.

Chain of Androgen receptor (Homo sapiens) (P10275 whole entry, looked up): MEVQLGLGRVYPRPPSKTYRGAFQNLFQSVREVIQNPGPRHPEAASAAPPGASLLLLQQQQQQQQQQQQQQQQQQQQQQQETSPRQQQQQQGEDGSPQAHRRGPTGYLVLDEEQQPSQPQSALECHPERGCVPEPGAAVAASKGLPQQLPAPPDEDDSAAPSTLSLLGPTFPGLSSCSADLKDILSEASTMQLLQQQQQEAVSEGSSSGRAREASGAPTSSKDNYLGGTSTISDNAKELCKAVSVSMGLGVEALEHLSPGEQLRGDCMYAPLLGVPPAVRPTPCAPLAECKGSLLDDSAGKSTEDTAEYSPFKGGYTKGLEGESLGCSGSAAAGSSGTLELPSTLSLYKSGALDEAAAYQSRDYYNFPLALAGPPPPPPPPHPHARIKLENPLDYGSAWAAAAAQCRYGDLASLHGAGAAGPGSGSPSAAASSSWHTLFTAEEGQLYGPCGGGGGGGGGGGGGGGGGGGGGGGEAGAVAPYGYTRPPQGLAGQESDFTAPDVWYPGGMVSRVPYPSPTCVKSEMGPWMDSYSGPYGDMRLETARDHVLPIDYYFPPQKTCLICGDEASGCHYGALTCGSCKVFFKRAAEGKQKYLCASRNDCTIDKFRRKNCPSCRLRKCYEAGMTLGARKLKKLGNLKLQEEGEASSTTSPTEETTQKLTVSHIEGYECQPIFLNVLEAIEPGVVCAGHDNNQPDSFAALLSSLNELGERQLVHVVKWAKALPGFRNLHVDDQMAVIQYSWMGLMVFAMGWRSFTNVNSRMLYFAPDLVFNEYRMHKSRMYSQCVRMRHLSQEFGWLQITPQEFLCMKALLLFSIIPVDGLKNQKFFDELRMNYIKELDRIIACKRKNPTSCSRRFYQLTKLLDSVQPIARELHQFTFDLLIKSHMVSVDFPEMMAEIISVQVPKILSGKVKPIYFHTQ

SMILES | activity change, negative = inhibition
CC1=CCC2C(C1)C2(C)C (configuration not stated) | 22.6%
NC(N)=NS(=O)(=O)c1ccc(N)cc1 | -4.95% [at 32.5 µM]
CN(C)CCn1nnnc1SCC1=C(C(=O)O)N2C(=O)[C@@H](NC(=O)Cc3csc(N)n3)[C@H]2SC1 | 1.41% [at 32.5 µM]
CCCCCCOC(=O)c1ccccc1O | 8.84%
NCC[C@H](O)C(=O)N[C@@H]1C[C@H](N)[C@@H](O[C@H]2O[C@H](CN)[C@@H](O)[C@H](O)[C@H]2O)[C@H](O)[C@H]1O[C@H]1O[C@H](CO)[C@@H](O)[C@H](N)[C@H]1O | -0.466%
CCCCNc1ccccc1 | -14.9%
Cc1ncc(CSSCc2cnc(C)c(O)c2CO)c(CO)c1O | 6.21%
O=C(O)c1ccc[n+]([O-])c1 | -4.23%
CCCCCCCCN(C)CCCCCCCC | 6.41% [at 95 µM]
COc1cccc(Br)c1 | 0.405%
CCCC(C)CO (configuration not stated) | 2.2%
Cc1ccc(N)cc1[N+](=O)[O-] | -0.261% [at 95 µM]
CCCCCCOC(=O)CC(CC(=O)OCCCCCC)(OC(=O)CCC)C(=O)OCCCCCC | 2.54%
CCN1CCN(c2cc3c(cc2F)c(=O)c(C(=O)O)cn3C2CC2)CC1 | 7.79%
CC(C)CCCCCCN | 4.89%
CCCCCN(CCCCC)C(=O)C(CCC(=O)O)NC(=O)c1ccc(Cl)c(Cl)c1 (configuration not stated) | 30.7%
COc1cc(CCC(C)=O)ccc1O | -15.9%
CCCOCC(C)OCC(C)O (configuration not stated) | -18.3% [at 95 µM]
CC(C)c1ccc2oc3nc(N)c(C(=O)O)cc3c(=O)c2c1 | 212%

SMILES | activity change, negative = inhibition
C=CCn1c(=O)n([C@@H]2O[C@H](CO)[C@@H](O)[C@H]2O)c2nc(N)[nH]c(=O)c21 | 24.4%
CN1[C@@H]2CC[C@H]1CC(NC(=O)n1c(=O)[nH]c3ccccc31)C2 (some centres not stated) | 13.2%
OCCN1C[C@H](O)[C@@H](O)[C@H](O)[C@H]1CO | -0.43%
CCN1CCCC1CNC(=O)c1cc(S(N)(=O)=O)ccc1OC (configuration not stated) | -8.5%
CCOC(=O)Nc1ccc2c(c1)N(C(=O)CCN1CCOCC1)c1ccccc1S2 | 37.5% [at 32.5 µM]
COc1ccc(NC(C)=O)cc1 | 7.54% [at 95 µM]
CCCC(=O)O[C@]1(C(=O)CCl)[C@@H](C)C[C@H]2[C@@H]3CCC4=CC(=O)C=C[C@]4(C)[C@@]3(F)C(=O)C[C@@]21C | -22.9%
NS(=O)(=O)c1cc2c(cc1C(F)(F)F)NC(Cc1ccccc1)NS2(=O)=O (configuration not stated) | 1.57% [at 32.5 µM]
c1ccc(SCCSc2ccccc2)cc1 | 48.1%
C#CC(O)C(CC)CCCC (configuration not stated) | -0.989%
C1CCCCCCCCCCC1 | 0.122% [at 32.5 µM]
Cc1nc(-c2ccc(OCC(C)C)c(C#N)c2)sc1C(=O)O | 90.9%
O=S(=O)(O)c1ccccc1O | -3.9%
C1COCCO1 | 7.23% [at 95 µM]
O=C(O)/C=C/c1ccc(/C=C/C(=O)O)cc1 | 4.31%
NC1CCN(c2cccc(Cl)n2)CC1 | -2.82%
CCCCc1ccc2cccc(S(=O)(=O)O)c2c1 | 5.67%
CC1(C)SC(C)(C)SC(C)(C)S1 | 1.23%
